# High-throughput results deposited in PubChem by Broad Institute.
# A selection: hits, their analogues and other compounds. The true share with any hit is near 1.8%.
# RAD52 inh: inhibitors of human RAD52 DNA annealing | AID 651710 | inhibition, % at 18.7 µM | recombinant RAD52 DNA annealing, FRET fluorescence | 360,000 compounds, 0.46% hits;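 active = every replicate showing at least 50% inhibition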
# GSIS activator: GLuc luminescence reporter in INS-1E cells, primary screen for activators of glucose-dependent secretion of insulin; INS-1E GLuc reporter insulin secretion, 2-3 h; activation, % at 16.6 µM; 370,000 compounds, 0.61% hits;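 active = lowest replicate activation of at least 40%, so every replicate reaches that level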;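 also: 0% = median of neutral control wells and 100% = median of IBMX positive control wells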
# EWS-Fli block: inhibitors of EWS/Fli oncoprotein transcriptional activity | A673 NR0B1-luciferase reporter, viability-normalised | 350,000 compounds, 0.67% hits | AID 651661 | inhibition, % at 12.6 µM;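 active = mean inhibition of at least 50% after viability correction, with every replicate also passing that limit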;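 also: firefly luciferase signal divided by Alamar Blue viability fluorescence both relative to DMSO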
# RAD54 branch: RAD54 (human) branch migration inhibition. Q92698. RAD54 Holliday junction branch migration, FAM/BHQ fluorescence. inhibition, % at 10.4 µM. 360,000 compounds, 0.14% hits;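 active = mean normalized replicate activity at least 40 and at least half of replicates scoring 40 or more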;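 also: 0% = median of neutral control wells and 100% = median of positive control wells; inhibitors cause a drop in the FAM fluorescence signal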
# Target sequence (Q92698 whole entry, looked up): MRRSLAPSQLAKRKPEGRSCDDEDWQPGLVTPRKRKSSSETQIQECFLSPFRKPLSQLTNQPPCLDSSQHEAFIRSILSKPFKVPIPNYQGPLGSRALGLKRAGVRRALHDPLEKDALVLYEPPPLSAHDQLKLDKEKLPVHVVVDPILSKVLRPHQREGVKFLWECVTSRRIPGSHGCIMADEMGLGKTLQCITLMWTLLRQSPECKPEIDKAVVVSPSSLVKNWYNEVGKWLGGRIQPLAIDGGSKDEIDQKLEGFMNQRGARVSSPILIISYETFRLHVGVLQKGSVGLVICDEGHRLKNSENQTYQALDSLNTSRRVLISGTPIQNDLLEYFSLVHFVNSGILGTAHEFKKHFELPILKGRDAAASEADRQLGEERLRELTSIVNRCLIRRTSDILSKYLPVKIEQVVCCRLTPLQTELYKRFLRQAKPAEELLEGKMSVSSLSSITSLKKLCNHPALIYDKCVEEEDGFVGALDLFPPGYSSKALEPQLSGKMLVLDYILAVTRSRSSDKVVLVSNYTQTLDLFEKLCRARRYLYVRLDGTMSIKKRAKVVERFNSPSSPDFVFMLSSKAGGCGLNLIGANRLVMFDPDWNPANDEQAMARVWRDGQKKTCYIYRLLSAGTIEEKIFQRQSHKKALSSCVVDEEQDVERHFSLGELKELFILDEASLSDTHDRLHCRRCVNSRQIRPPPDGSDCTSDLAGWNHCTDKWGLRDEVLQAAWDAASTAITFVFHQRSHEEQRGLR
# LGR2 inh: blocks bursicon-induced cAMP signaling via Drosophila LGR2. inhibition, % at 9.99 µM. HEK293 LGR2, CRE-luciferase, bursicon-stimulated, 4 h. AID 720647. 380,000 compounds, 0.35% hits;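 active = drop in luminescence signal, shown as inhibition above about 50% in the replicate tests, limit read from the data, passing the limit was not always enough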;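 also: agonist challenge used bursicon conditioned medium at about half maximal strength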
# CFTR F508del cor: correctors of CFTR F508del function in bronchial epithelial cells | CFBE cells, YFP halide quenching; stimulated with forskolin plus potentiator P3; % fluorescence drop versus neutral controls | activity (quench increase), % at 7.58 µM | 350,000 compounds, 0.36% hits | AID 720511;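 active = mean added fluorescence quench of at least 8% versus neutral control, with both replicates also reaching 8%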;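 also: cells transiently co-express mutant CFTR-F508del with the halide-sensitive YFP; corrector assay measuring rescue of mutant channel to the surface after 24 h compound exposure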
# * = called active by the depositor; / = no result shown.
SMILES,RAD52 inh,GSIS activator,EWS-Fli block,RAD54 branch,LGR2 inh,CFTR F508del cor
N#Cc1cccc(Oc2ccc(-c3cnc4ccccc4n3)cc2)c1C#N,/,87*,/,/,-14,/
CN1CCN(C(=O)c2c(O)c3cccc4c3n(c2=O)CCC4)CC1,/,/,/,-3,/,/
CCOC(=O)/C(=C\c1cccc(O)c1)c1nc2sc(C)c(C)c2c(=O)[nH]1,-18,/,-3,/,84*,/
COc1cc(-c2cnc3c(NC=O)cc(-c4cccnc4)cn23)cc(OC)c1OC,0,21,44,9,-20,4
C(/C=C/c1ccccn1)=C\c1ccccc1,-14,9,-78,/,76*,-3
Cc1sc2ccccc2c1CNC[C@H]1O[C@@H](n2ccc(N)nc2=O)[C@H](O)[C@@H]1O,-14,0,-2,7,10,2
CC(C)C[C@H](NC(=O)c1[nH]cnc1C(=O)N[C@@H](Cc1ccccc1)C(=O)OC(C)(C)C)C(=O)OC(C)(C)C,-9,-21,11,-17,30,-1
CCOC(=O)/C=C/C(=O)Nc1ccc(Oc2ccccc2)cc1,-9,-30,13,/,102*,2
COc1cc(N/C(N)=N/c2nc(C)cc(C)n2)cc(OC)c1,81*,3,5,10,0,6
Cc1ccc(-c2ccc(C3[C@@H]4CN(S(=O)(=O)c5cccc(C)c5)C[C@H]3N4)cc2)cc1 (stereo partly drawn),98*,/,-4,/,/,-4
CCc1nc2ccc(C(=O)NCCCN3CCCC3=O)cn2c1N(C)CCC(C)C,-10,0,-3,-4,-3,0
C=C1CCN(C(Cc2ccccc2)C(=O)OC)S(=O)(=O)c2ccc(F)cc21 (stereo not drawn),-2,/,-3,5,/,1
CCCN1C[C@@H](C)[C@@H](OC)CN(C)C(=O)c2cc(NC(=O)Nc3cccc(OC)c3)ccc2OC[C@@H]1C,/,-6,-8,/,-11,0
COc1cc2cc(C(=O)NCCc3c[nH]c4ccccc34)c(N)nc2cc1OC,-123,-3,17,/,-7,-3
O=C(Nc1ccccc1)N1CCCCN2[C@H](CO)[C@H](c3ccc(C#Cc4ccccc4)cc3)[C@H]2C1,13,-34,63*,1,-1,-7
C[C@H](CO)N1C[C@H](C)[C@H](CN(C)C(=O)c2ccncc2)Oc2ncc(-c3ccncc3)cc2C1=O,13,6,-13,-2,-1,1
COc1ccc(S(=O)(=O)Nc2cccc3ccc(O)cc23)cc1,-11,-22,27,9,11,14*
C[C@@H]1CCCCO[C@@H](CN(C)Cc2ccc3c(c2)OCO3)[C@@H](C)CN([C@H](C)CO)C(=O)c2cc(NS(=O)(=O)c3ccc(Cl)cc3)ccc2O1,31,-13,-1,-4,13,2
CCN1CCN(c2cc(C)c3cc(NC(=S)N(C)Cc4ccccc4)ccc3n2)CC1,23,-12,7,18,-10,0
COc1ccc2cc1Oc1ccc(cc1)C[C@H]1c3c(cc(OC)c4c3Oc3c(ccc5c3[C@H](C2)N(C)CC5)O4)CCN1C,/,/,/,74*,/,/
CCCOc1cc(N(CC)CC)ccc1/C=C(/C#N)c1nc2ccc(C)cc2[nH]1,-314,34,11,-17,-14,34*
Cc1ccc2[nH]c(-c3cccc(F)c3)cc(=O)c2c1,-14,/,57*,-10,-38,4
COC(=O)COc1ccc2cc(-c3ccc(OC)cc3)c(=O)oc2c1,9,14,10,0,2,1
Cc1ccccc1OCCc1c(C)[nH]c(=S)[nH]c1=O,1,1,55*,/,-162,4
CCOC(=O)C(=O)NNc1ccccc1OC,-17,2,1,/,-3,1
SMILES,RAD52 inh,GSIS activator,EWS-Fli block,RAD54 branch,LGR2 inh,CFTR F508del cor
CNC(=O)Nc1ccc(Cn2cc(C(F)(F)F)ccc2=O)cc1,-15,-11,2,/,-3,2
O=c1cc(-c2cccc(F)c2)[nH]c2ccccc12,-4,6,66*,0,-17,3
O=c1c2ccccc2sc2c(CO)ccc(NCCN3CCCCC3)c12,35,/,15,/,/,17*
Cc1cc(C)cc(OCC(=O)OCC(=O)Nc2cc(S(=O)(=O)N3CCOCC3)ccc2Cl)c1,-2,5,-1,-3,28,2
O=C(NC[C@H]1[C@H](c2ccccc2)[C@H](CO)N1C(=O)Cc1cccnc1)C1CC1,-12,12,-1,-2,2,-2
COCC(=O)N1CCCCN2[C@H](CO)[C@H](c3ccc(-c4ccccc4)cc3)[C@@H]2C1,2,10,-8,-3,-2,2
CC1Cc2ccccc2N1S(=O)(=O)c1cnc(Cl)c(Cl)c1 (stereo not drawn),-2,5,17,/,8,-1
COc1cc2c(cc1OC)/C(=C/c1ccc(Cl)cc1)C(=O)OC2,/,62*,/,-18,20,/
Cc1ccc(S(=O)(=O)c2ncccc2[N+](=O)[O-])cc1,-17,65*,23,36,40,4
COc1ccc(C(=O)C2CCCN(Cc3cccn3-c3nccs3)C2)cc1OC (stereo not drawn),-6,81*,8,-18,-4,1
Cc1c(Cl)cccc1NC(=O)CN1CCC(C(O)(c2ccccc2)c2ccccc2)CC1,/,-30,/,-4,-7,/
O=C(N/N=C/c1cn(-c2cccs2)nc1-c1ccccc1)c1ccccc1O,/,-22,/,/,74*,/
CCOc1ccccc1NC(=O)CN1c2cccc3cccc(c23)S1(=O)=O,-45,4,-19,-12,7,3
CCCC(=O)Nc1ccc2c(c1)nc(CN1CCN(C(=O)OCC)CC1)n2CC,-13,2,47,-12,-3,12*
CC(=O)NC1C(=O)N=C(SCC(=O)Nc2sc3c(c2C#N)CCCCCC3)NC1=O (stereo not drawn),-6,-2,-4,/,25,0
CCOC(=O)C1=C(C)N(c2ccc(C)cc2)C(=O)/C1=C\c1cccs1,/,/,/,-1,/,/
COc1ccc(/C(N)=N/OC(=O)c2cccs2)cc1,3,9,-92,/,70*,-3
O=C1NC(Cc2ccc(O)cc2)c2nc3ccc(F)cc3c(=O)n2-c2cc3ccccc3cc21 (stereo not drawn),-10,-1,64*,8,12,0
O=C1CC(Sc2nnc(-c3ccccc3)o2)C(=O)N1c1ccccc1 (stereo not drawn),/,86*,/,-1,/,/
CCOC(=O)[C@]12CCCC=C1N(Cc1cccc3ccccc13)C(=O)[C@H](CC(=O)NCc1ccc(OC)c(OC)c1)C2,-3,-11,14,/,40*,1
CC1CCN(CCCNC(=O)c2nn(C)c3c2CS(=O)(=O)c2ccccc2-3)CC1,-12,15,/,/,-1,1
O=C(NCC(c1cccs1)N1CCOCC1)c1cc(F)cc(F)c1 (stereo not drawn),-23,/,53*,-4,1,2
CCN1CCN(c2cc(C)c3cc(NC(=O)CCC(=O)Nc4ccc(OC)c(OC)c4)ccc3n2)CC1,-2,-18,-5,-6,3,4
Cc1ccc(C2N=C(N)Nc3nc4ccccc4n32)cc1 (stereo not drawn),-9,-9,-3,4,15,-3
COc1ccccc1S(=O)(=O)N1CC[C@@H]2[C@@H](CO)N(C)c3ccc(-c4ccc(F)cc4)cc3[C@@H]21,-4,-7,35,7,6,12*
COC(=O)c1cnn(-c2nc(OC)cc(OC)n2)c1C,-7,0,-9,/,-10,/
